Rows were chosen to be rich in hits. Some 2% of all compounds tested hit in one or more screens of this group.
LYPLA2 inh – LYPLA2 inhibitors, primary screen, counter-screen for PME1 inhibitor project, biochemical, fluorescence polarization, FP-Rh probe ABPP; recombinant LYPLA2; inhibition, % at 5.9 µM; actives 0.38% (n = 320,000); AID 2177, 2009;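 active means inhibition above the screen-wide mean plus 3 SD, limit set per campaign, cut at about 26% in these data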;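 further: 0% = LYPLA2 with DMSO and 100% = wells lacking LYPLA2 enzyme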
LYPLA1 inh – LYPLA1 inhibitors, primary screen, counter-screen for PME1 inhibitor project, biochemical, fluorescence polarization, FP-Rh probe ABPP | actives 0.16% (n = 320,000) | inhibition, % at 5.9 µM | Acyl-protein thioesterase 1 (Homo sapiens), O75608 | AID 2174, 2009 | recombinant LYPLA1;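 active means inhibition above the mean of all tested compounds plus 3 SD, set per campaign, cut at about 14% in these data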;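 further: inhibitors block serine hydrolase probe labeling of LYPLA1 so polarization falls; 0% = enzyme with DMSO and 100% = wells lacking LYPLA1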
Target sequence (O75608 whole entry, looked up): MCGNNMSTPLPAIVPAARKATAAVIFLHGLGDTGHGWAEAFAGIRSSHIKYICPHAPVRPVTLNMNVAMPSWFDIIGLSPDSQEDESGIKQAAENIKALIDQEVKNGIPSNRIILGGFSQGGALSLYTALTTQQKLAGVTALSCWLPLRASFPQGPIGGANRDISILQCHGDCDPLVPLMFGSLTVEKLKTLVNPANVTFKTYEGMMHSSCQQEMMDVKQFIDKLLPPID
PME-1 inh – PME-1 inhibitors via competitive probe labeling, primary screen, biochemical, fluorescence polarization, FP-Rh probe, HTS. Protein phosphatase methylesterase 1 (Homo sapiens), Q9Y570. recombinant PME-1. inhibition, % at 5.9 µM. actives 0.53% (n = 320,000). AID 2130, 2009;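 active means inhibition above the campaign mean of all compounds plus 3 SD, cut at about 26% in these data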;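 further: competitive labeling of PME-1 active site by serine hydrolase directed probe; 0% = PME-1 with DMSO and 100% = wells lacking PME-1 enzyme; inhibitors block probe labeling so polarization falls and inhibition rises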
Target sequence (Q9Y570 whole entry, looked up): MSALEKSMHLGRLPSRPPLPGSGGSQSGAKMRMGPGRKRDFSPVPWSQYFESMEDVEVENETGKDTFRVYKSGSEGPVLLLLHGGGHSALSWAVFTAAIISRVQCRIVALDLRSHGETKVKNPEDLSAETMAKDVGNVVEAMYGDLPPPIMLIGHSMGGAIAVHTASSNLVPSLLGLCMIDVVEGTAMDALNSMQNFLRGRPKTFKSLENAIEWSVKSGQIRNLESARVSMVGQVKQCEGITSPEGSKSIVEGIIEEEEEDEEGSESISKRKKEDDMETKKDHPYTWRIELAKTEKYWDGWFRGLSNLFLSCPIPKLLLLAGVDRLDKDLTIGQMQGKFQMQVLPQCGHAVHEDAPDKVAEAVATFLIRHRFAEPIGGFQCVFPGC
Fam108B inh – mouse Fam108B serine hydrolase inhibitors, primary screen, counter-screen for RBBP9 inhibitor project, biochemical, fluorescence polarization; actives 0.33% (n = 300,000); inhibition, % at 9.51 µM; recombinant Fam108B, FP-Rh probe fluorescence polarization; AID 1947, 2009;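 active means inhibition above the screen mean inhibition plus 3 SD, computed separately per campaign, cut at about 18% in these data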;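 further: inhibitors lower polarization as less probe binds the enzyme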
PREPL inh – PREPL enzyme inhibitors, primary screen, biochemical, fluorescence polarization | actives 0.68% (n = 320,000) | Prolyl endopeptidase-like (Homo sapiens), Q4J6C6 | inhibition, % at 5.96 µM | recombinant PREPL, fluorescence polarization activity-based probe | AID 2751, 2010; in the data active means inhibition above about 43%;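 further: 0% = enzyme with DMSO and 100% = wells lacking enzyme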
GSTO1 inh – inhibitors of recombinant GSTO1, primary screen, counter-screen for RBBP9 inhibitor project, biochemical, fluorescence polarization. activity-based probe fluorescence polarization. inhibition, % at 5.96 µM. actives 1.1% (n = 300,000);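 active means inhibition above the campaign mean inhibition plus 3 SD, cut at about 35% in these data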;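 further: 0% = GSTO1-1 with DMSO and 100% = wells lacking GSTO1-1 enzyme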
Fam108b confirm – mouse Fam108b serine hydrolase inhibitors, confirmation, counter-screen for RBBP9 inhibitor project, biochemical, fluorescence polarization, triplicate | shares compounds with Fam108B inh | recombinant Fam108b, FP-Rh probe fluorescence polarization | inhibition, % at 9.51 µM | actives 44% (n = 930);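 active means inhibition above a limit from the primary screen, the mean over all compounds plus 3 SD, cut at about 19% in these data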;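 further: 0% = median of active Fam108b wells and 100% = catalytically dead S170A mutant; inhibitors free the probe so polarization falls as inhibition rises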
Fam108b ABPP HTS – inhibition of mouse Fam108b by HTS hits, late-stage follow-up, biochemical, gel-based ABPP, soluble recombinant form | actives 44% (n = 260) | AID 588649, 2011 | fluorophosphonate probe | inhibition, % at 20 µM | shares compounds with Fam108B inh; in the data active means inhibition above about 40%
GSTO1 confirm – GSTO1 inhibitor hit confirmation, counter-screen for RBBP9 inhibitor project, biochemical, fluorescence polarization, triplicate; inhibition, % at 5.96 µM; recombinant GSTO1, probe fluorescence polarization; shares compounds with GSTO1 inh; actives 54% (n = 2,400);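 active means inhibition above the primary screen's cutoff, its mean inhibition plus 3 SD, cut at about 35% in these data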;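 further: loss of polarization as inhibitors block binding of rhodamine sulfonate ester activity probe; 0% = GSTO1 with DMSO and 100% = wells lacking GSTO1 enzyme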
An asterisk follows results filed as active.

How did O=C1C(=O)c2cccc3cccc1c23 do in these assays?
LYPLA2 inh: 3.8; LYPLA1 inh: -3.3; PME-1 inh: 9.5; Fam108B inh: 2.4; PREPL inh: 6.4; GSTO1 inh: 37.6*

Results for COc1ccc(OC)c(N2C(=O)CC(=O)NC2=O)c1 ?
LYPLA2 inh: 8.4; LYPLA1 inh: -0.5; PME-1 inh: -0.6; Fam108B inh: -0.9; PREPL inh: 0.5; GSTO1 inh: -3.7

What do the screens show for `CC1=Nc2ccccc2/C1=C/c1c(O)[nH]c(=O)[nH]c1=O`?
LYPLA2 inh: 5.2; LYPLA1 inh: -1.4; PME-1 inh: -5.4; Fam108B inh: -1.0; PREPL inh: -10.2; GSTO1 inh: 7.9

How did CC1(O)CCN2C(=O)CCc3cccc1c32 (stereo not given) do in these assays?
LYPLA2 inh: -0.4; LYPLA1 inh: 2.8; PME-1 inh: -5.2; PREPL inh: 15.1

Results for CC(=O)c1ccc2c(c1)C1C(Cl)C(Sc3ccccc3[N+](=O)[O-])CC1C(c1ccccc1)N2 (stereo not given) ?
LYPLA2 inh: -10.5; LYPLA1 inh: -22.4; PME-1 inh: 70.1*; Fam108B inh: 37.8*; PREPL inh: 14.6; GSTO1 inh: 7.0; Fam108b confirm: -5.8

Results for O=c1[nH]c(O)c(/C=C2/C=CC(c3cc(Cl)ccc3Cl)=N2)c(=O)[nH]1 ?
LYPLA2 inh: 5.2; LYPLA1 inh: 4.6; PME-1 inh: 5.7; Fam108B inh: 27.1*; PREPL inh: 17.2; GSTO1 inh: 23.4; Fam108b confirm: 20.1*

Results for COc1ccc(OC)c(N2C(=O)NC(=O)/C(=C/c3ccc([N+](=O)[O-])s3)C2=O)c1 ?
LYPLA2 inh: 5.3; LYPLA1 inh: 1.1; PME-1 inh: -0.4; Fam108B inh: 46.2*; PREPL inh: 31.3; GSTO1 inh: 23.9; Fam108b confirm: 8.3

What do the screens show for `O=C(CN1CCN(C(=O)COc2cccc(F)c2)CC1)Nc1ccc(Cl)c(C(F)(F)F)c1`?
LYPLA2 inh: 12.6; LYPLA1 inh: 0.8; PME-1 inh: -2.1; PREPL inh: 19.0

What do the screens show for `Cc1ccc(S(=O)(=O)N(C)N=O)cc1`?
LYPLA2 inh: -5.4; LYPLA1 inh: -0.5; PME-1 inh: 1.9; Fam108B inh: 0.3; PREPL inh: -8.1; GSTO1 inh: 4.8

Results for C/C(=N\NC(=O)c1ccccc1O)c1c(O)n(C2CCCCC2)c(=O)[nH]c1=O ?
LYPLA2 inh: 6.5; LYPLA1 inh: 1.0; PME-1 inh: -13.0; Fam108B inh: 19.4*; PREPL inh: 5.8; GSTO1 inh: 4.4; Fam108b confirm: 21.0*

How did COc1ccc(Cn2c(N)c(C(=O)NCc3ccco3)c3nc4ccccc4nc32)cc1OC do in these assays?
LYPLA2 inh: -11.4; LYPLA1 inh: -7.6; PME-1 inh: -7.3; Fam108B inh: 3.9; PREPL inh: 13.1; GSTO1 inh: 52.7*

How did CC(C)CCn1c(N)c(C(=O)NCc2cccs2)c2nc3ccccc3nc21 do in these assays?
LYPLA2 inh: -7.2; LYPLA1 inh: -5.7; PME-1 inh: 0.5; Fam108B inh: -1.3; PREPL inh: 0.7; GSTO1 inh: 3.4

Results for CCCN(CC1CC1)CC(O)c1ccccc1 (stereo not given) ?
LYPLA2 inh: -1.6; LYPLA1 inh: 2.0; PME-1 inh: -1.0; Fam108B inh: 3.3; PREPL inh: 2.4; GSTO1 inh: -3.3

Results for N#CC(Br)Br ?
LYPLA2 inh: -1.0; LYPLA1 inh: 0.1; PME-1 inh: -9.5; PREPL inh: 10.4

Results for CC(C)OCCCNC(=O)c1c(N)n(Cc2cccs2)c2nc3ccccc3nc12 ?
LYPLA2 inh: 12.0; LYPLA1 inh: 0.9; PME-1 inh: 22.4; Fam108B inh: 18.8*; PREPL inh: 11.6; GSTO1 inh: 60.1*; Fam108b confirm: 6.8; GSTO1 confirm: -7.7

What do the screens show for `CN1CCN(c2ccc([N+](=O)[O-])c3no[n+]([O-])c23)CC1`?
LYPLA2 inh: -29.1; LYPLA1 inh: -15.8; PME-1 inh: -28.5; Fam108B inh: -22.5; PREPL inh: -11.8; GSTO1 inh: 46.7*

What do the screens show for `CC1Oc2cc3c(-c4c(O)cc(O)c5c(O)c6c(cc45)OC(C)C(C)C6=O)c(O)cc(O)c3c(O)c2C(=O)C1C` (stereo not given)?
LYPLA2 inh: 16.9; LYPLA1 inh: 5.2; PME-1 inh: 27.8*; Fam108B inh: 40.6*; PREPL inh: 85.4*; GSTO1 inh: 72.5*; Fam108b confirm: 37.2*; Fam108b ABPP HTS: 35.0; GSTO1 confirm: 59.7*

How did CN1CC(C(=O)c2cccc(C(F)(F)F)c2)C(c2ccc(Cl)cc2)C1 (stereo not given) do in these assays?
LYPLA2 inh: 5.7; LYPLA1 inh: -0.4; PME-1 inh: 9.5; Fam108B inh: 20.3*; PREPL inh: -28.3; GSTO1 inh: 5.6; Fam108b confirm: -12.3

How did C/C(=N\NC(=O)c1ccccc1O)c1c(O)n(Cc2ccccc2)c(=O)[nH]c1=O do in these assays?
LYPLA2 inh: 6.6; LYPLA1 inh: -3.3; PME-1 inh: 3.7; Fam108B inh: 21.1*; PREPL inh: 7.2; GSTO1 inh: 23.4; Fam108b confirm: 81.6*; Fam108b ABPP HTS: 0.0

How did COC(=O)C1=C(c2ccc(Cl)c(C(F)(F)F)c2)C[C@@H]2CC[C@H]1N2C(=O)NC1CCCCC1 do in these assays?
LYPLA2 inh: 10.6; LYPLA1 inh: -1.4; PME-1 inh: -5.8; PREPL inh: 5.9

How did CCCCCn1c(=O)c(C(=O)NC(C)c2ccccc2)c(O)c2ccccc21 (stereo not given) do in these assays?
LYPLA2 inh: -4.5; LYPLA1 inh: -1.7; PME-1 inh: 8.2; Fam108B inh: 0.0; PREPL inh: -7.2; GSTO1 inh: -1.9

What do the screens show for `O=C1NCCN2CCCC12` (stereo not given)?
LYPLA2 inh: 30.4*; LYPLA1 inh: 0.8; PME-1 inh: -4.3; Fam108B inh: -2.0; PREPL inh: 2.6; GSTO1 inh: -1.4

Assay outcomes (PubChem)
